Inconclusive results are not listed. The source made the active and inactive calls. Unless noted, calls come from the whole dose curve; as a rule, active = well fitted curve in the direction sought with a large enough effect in the repeat runs; inconclusive = weak or mixed curves; inactive = no such curve, though single readings can be large; an effect the other way counts as inactive or inconclusive.
Legend:
[1] = qHTS assay to identify small molecule antagonists of the estrogen receptor beta (ER-beta) signaling pathway - cell viability counter screen (AID 1259382);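 note: HEK293T cells carrying ER-beta-UAS-bla reporter stimulated with estradiol; series mostly up to about 92 µM; nearly all actives have a fitted effect of over 55% in size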
Method in brief: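 Cytotoxicity counter screen multiplexed with the beta-lactamase antagonist assay: GripTite HEK293T ER-beta-bla cells were treated 16 hr with test chemicals in the presence of 1nM 17-beta-estradiol, and viability was measured by CellTiter-Glo.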

[2] = qHTS assay to identify small molecule agonists or antagonists of the thyroid stimulating hormone receptor (TSHR) signaling pathway - wild type cell line counter screen (AID 1259384; calls by dose curve)
Method in brief: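 Wild-type HEK293 cells were plated 18 h at 37 C/5% CO2, pin-dosed with compound plus Ro20-1724 medium, held 30 min at room temperature, then given cAMP-d2 and anti-cAMP-cryptate; fluorescence was read after 1 h. Fifteen concentrations, triplicate.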

[3] = target: Thyrotropin receptor (Homo sapiens) (UniProt P16473); assay: qHTS assay to identify small molecule antagonists of the thyroid stimulating hormone receptor (TSHR) signaling pathway (AID 1259385; calls by dose curve; note: nearly all actives have a fitted effect of over 20% in size)
Sequence of Thyrotropin receptor (Homo sapiens) (P16473 whole entry, looked up): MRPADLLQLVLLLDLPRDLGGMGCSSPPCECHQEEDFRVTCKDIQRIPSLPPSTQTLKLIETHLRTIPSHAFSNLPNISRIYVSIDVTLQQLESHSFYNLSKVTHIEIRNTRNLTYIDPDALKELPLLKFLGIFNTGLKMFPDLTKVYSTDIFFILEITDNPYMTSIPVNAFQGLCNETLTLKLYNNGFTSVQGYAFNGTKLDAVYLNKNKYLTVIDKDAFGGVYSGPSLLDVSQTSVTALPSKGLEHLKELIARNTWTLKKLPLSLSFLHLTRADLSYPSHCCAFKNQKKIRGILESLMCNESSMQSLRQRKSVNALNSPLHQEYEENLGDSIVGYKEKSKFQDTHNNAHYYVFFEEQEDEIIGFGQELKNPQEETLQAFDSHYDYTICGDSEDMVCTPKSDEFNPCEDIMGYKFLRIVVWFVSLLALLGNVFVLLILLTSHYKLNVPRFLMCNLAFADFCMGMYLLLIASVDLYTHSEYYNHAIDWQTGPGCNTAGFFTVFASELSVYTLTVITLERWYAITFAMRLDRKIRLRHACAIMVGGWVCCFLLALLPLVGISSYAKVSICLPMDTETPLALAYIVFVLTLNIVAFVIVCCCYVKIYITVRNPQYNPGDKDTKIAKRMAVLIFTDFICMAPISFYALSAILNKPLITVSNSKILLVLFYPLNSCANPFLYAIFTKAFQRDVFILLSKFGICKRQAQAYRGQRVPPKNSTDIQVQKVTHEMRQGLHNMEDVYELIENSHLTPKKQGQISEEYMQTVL
Method in brief: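 TSHR-HEK293 cells were plated and held 18 h at 37C/5% CO2, then given compound plus Ro20-1724 and stimulated with TSH at 1.5 ng/mL final. After 30 min at room temperature, cAMP was detected with cAMP-d2/anti-cAMP-cryptate (1 h) by fluorescence.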

[4] = qHTS assay to identify small molecule agonists of the estrogen receptor alpha (ER-alpha) signaling pathway in the presence of an antagonist - cell viability counter screen (AID 1259386);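 note: series mostly up to about 92 µM; cells exposed to compounds for 22 h at 37 °C before the viability read; nearly all actives have a fitted effect of over 30% in size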
Method in brief: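 Cytotoxicity was measured in parallel with the ERE-luciferase agonist screen, in the same wells. The cells were VM7Luc4E2, which endogenously express ER-alpha, and treatment was with compounds plus 10.0nM ICI-182,780 for 22hr.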

[5] = target: Progesterone receptor (Homo sapiens) (UniProt P06401); assay: qHTS assay to identify small molecule agonists of the progesterone receptor (PR) signaling pathway (AID 1346784; calls by dose curve; note: nearly all actives have a fitted effect of over 30% in size)
Sequence of Progesterone receptor (Homo sapiens) (P06401 whole entry, looked up): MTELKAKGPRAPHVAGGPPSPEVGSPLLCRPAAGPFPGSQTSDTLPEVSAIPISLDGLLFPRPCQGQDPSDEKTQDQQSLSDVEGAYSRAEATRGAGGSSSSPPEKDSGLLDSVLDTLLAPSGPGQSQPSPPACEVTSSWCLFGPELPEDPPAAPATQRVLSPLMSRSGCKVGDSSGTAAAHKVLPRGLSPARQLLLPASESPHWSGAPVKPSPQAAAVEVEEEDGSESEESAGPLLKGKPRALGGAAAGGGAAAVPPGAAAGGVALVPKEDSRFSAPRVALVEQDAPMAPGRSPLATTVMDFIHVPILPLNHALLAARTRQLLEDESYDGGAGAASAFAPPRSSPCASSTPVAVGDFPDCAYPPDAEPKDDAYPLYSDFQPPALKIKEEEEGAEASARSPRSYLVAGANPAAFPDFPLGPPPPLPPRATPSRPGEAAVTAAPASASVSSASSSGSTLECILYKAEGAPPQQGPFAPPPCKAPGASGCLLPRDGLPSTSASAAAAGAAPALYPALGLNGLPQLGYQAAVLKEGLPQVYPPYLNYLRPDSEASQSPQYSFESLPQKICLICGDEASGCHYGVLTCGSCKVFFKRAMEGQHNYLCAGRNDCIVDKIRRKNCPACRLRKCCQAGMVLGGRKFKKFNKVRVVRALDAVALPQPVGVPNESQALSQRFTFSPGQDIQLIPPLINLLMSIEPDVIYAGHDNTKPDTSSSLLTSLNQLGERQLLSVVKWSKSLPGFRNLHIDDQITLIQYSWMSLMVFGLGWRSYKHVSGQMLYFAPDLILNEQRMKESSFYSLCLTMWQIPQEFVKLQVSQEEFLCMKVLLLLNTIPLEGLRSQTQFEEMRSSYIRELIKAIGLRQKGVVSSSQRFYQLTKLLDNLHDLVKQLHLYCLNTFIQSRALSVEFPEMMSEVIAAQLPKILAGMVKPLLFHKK
Method in brief: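 Agonist qHTS: compounds pinned onto 3,000 PR-UAS-bla HEK 293T cells per well in charcoal-stripped serum medium, 16hr at 37C, then beta-lactamase activity measured by LiveBLAzer FRET fluorescence after 2 hours at room temperature.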

[6] = target: Progesterone receptor (Homo sapiens) (UniProt P06401); assay: qHTS assay to identify small molecule antagonists of the progesterone receptor (PR) signaling pathway (AID 1346795; active = well fitted inhibition curve with a large enough effect in the signal ratio in the repeat runs, not every such curve was filed as active; the % refers to the signal ratio)
Method in brief: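 Antagonist mode with agonist R5020 at 1 nM final and 16 hr incubation at 37C. Reporter was beta-lactamase driven by UAS in HEK293T (PR-UAS-bla), 2% charcoal-stripped serum; signal from LiveBLAzer FRET substrate, 2 hr at room temperature.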

[7] = qHTS assay to identify small molecule antagonists of the progesterone receptor (PR) signaling pathway - cell viability counter screen (AID 1346798); note: series mostly up to about 92 µM; nearly all actives have a fitted effect of over 50% in size
Method in brief: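 Cytotoxicity read as CellTiter-Glo luminescence (30 min, room temperature) in the same wells as the beta-lactamase readout. HEK293T PR-UAS-bla cells in charcoal-stripped 2% FBS received compound and R5020, then 16 h at 37C, 5% CO2.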

[8] = qHTS assay to identify small molecule agonists of the progesterone receptor (PR) signaling pathway - cell viability counter screen (AID 1346799; calls by dose curve; note: nearly all actives have a fitted effect of over 45% in size)
Method in brief: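 Cytotoxicity measured by CellTiter-Glo luminescence (30 min, RT) in the same wells as the PR beta-lactamase agonist read. Those HEK293T cells had 16 h compound treatment at 37 C in 2% charcoal-stripped FBS medium.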

[9] = qHTS assay to identify small molecule antagonists of the TGF-beta/Smad signaling pathway - cell viability counter screen (AID 1346824); note: nearly all actives have a fitted effect of over 50% in size
Method in brief: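 SBE-bla HEK 293T cells were plated overnight at 37 C, then given compounds in DMSO plus TGF-beta1 (added as 0.25 ng/mL solution) for 5 hr. After the bla read, CellTiter-Glo was added to the same wells and luminescence read after 30 min at room temperature.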

[10] = qHTS assay to identify small molecule agonists of the TGF-beta/Smad signaling pathway - cell viability counter screen (AID 1346829); note: top concentration of the series differs between compounds; nearly all actives have a fitted effect of over 45% in size
Method in brief: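 HEK 293T SBE-bla line, 5 hr compound exposure at 37 C, multiplexed CellTiter-Glo viability read by luminescence.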

[11] = qHTS assay to identify small molecule agonists of the TGF-beta/Smad signaling pathway (AID 1346859; active = well fitted activation curve with a large enough effect in the signal ratio in the repeat runs, not every such curve was filed as active; the % refers to the signal ratio; note: series mostly up to about 77 µM)
Method in brief: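 Fluorescence (ex 405 nm; em 460 and 530 nm) was read 2 h after LiveBLAzer FRET substrate at RT. The preceding compound treatment of overnight-plated SBE-bla HEK293T cells lasted 5 h at 37 C.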

[12] = target: Thyrotropin-releasing hormone receptor (Homo sapiens) (UniProt P34981); assay: qHTS assay to identify small molecule antagonists of the thyrotropin-releasing hormone receptor (TRHR) signaling pathway (AID 1346877; active = well fitted inhibition curve with a large enough effect in the repeat runs, not every such curve was filed as active; note: series mostly up to about 51 µM)
Sequence of Thyrotropin-releasing hormone receptor (Homo sapiens) (P34981 whole entry, looked up): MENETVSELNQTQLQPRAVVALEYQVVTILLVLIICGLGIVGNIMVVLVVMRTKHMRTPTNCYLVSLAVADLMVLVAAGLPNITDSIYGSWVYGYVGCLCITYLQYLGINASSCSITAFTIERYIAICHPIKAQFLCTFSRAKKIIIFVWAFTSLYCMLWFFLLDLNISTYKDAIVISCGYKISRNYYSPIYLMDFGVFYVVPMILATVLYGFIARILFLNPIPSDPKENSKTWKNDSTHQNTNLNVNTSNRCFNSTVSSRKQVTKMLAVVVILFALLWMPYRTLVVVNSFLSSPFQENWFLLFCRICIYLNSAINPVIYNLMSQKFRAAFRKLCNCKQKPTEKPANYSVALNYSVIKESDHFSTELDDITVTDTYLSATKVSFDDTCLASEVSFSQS
Method in brief: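 Antagonism is measured as suppression of the calcium response to 1 nM TRH in TRHR-HEK293 cells that have been dye-loaded for 2 h at 37 °C after overnight plating. Each compound is tested at 15 concentrations in triplicate.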

[13] = target: Thyrotropin-releasing hormone receptor (Homo sapiens) (UniProt P34981); assay: qHTS assay to identify small molecule agonists of the thyrotropin-releasing hormone receptor (TRHR) signaling pathway (AID 1346891; calls by dose curve; note: series mostly up to about 58 µM)
Method in brief: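 Agonist-mode intracellular calcium readout: kinetic fluorescence over 3 min at 1 s intervals after compound addition to TRHR-HEK293 cells (18 h seeded, 2 h dye-loaded at 37 C). Fifteen concentrations, triplicates.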

[14] = Human pregnane X receptor (PXR) small molecule agonists, qHTS cell viability counter screen (AID 1346977); note: nearly all actives have a fitted effect of over 50% in size
Method in brief: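 Same-well viability read: CellTiter-Fluor added after 23 hr compound exposure, fluorescence measured 1 hr later. Cells were PXR-Luc HepG2 seeded at 2,000/well in 5% charcoal-stripped FBS medium, rested 5 hr before dosing at 37 C.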

[15] = Caspase-3/7 induction in CHO-K1 cells by small molecules, qHTS cell viability counter screen (AID 1346979); note: nearly all actives have a fitted effect of over 35% in size
Method in brief: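 Cytotoxicity counter screen: CellTiter-Fluor added to compound-treated wild-type CHO-K1 cells at 16 h (37C, 5% CO2), fluorescence measured 1 h later; same wells as caspase-3/7 measurement.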

[16] = Caspase-3/7 induction in CHO-K1 cells by small molecules, qHTS assay (AID 1346980); note: nearly all actives have a fitted effect of over 15% in size
Method in brief: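 Wild-type cells were seeded at 1,500 per well and settled 5 hr at 37 C, 5% CO2, then exposed to DMSO-dissolved compounds for 17 hr. Caspase-Glo 3/7 reagent was added, and luminescence was read after 30min at room temperature.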

[17] = Caspase-3/7 induction in HepG2 cells by small molecules, qHTS cell viability counter screen (AID 1346981); note: series mostly up to about 92 µM; nearly all actives have a fitted effect of over 30% in size
Method in brief: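 Cell viability is measured as a cytotoxicity counter screen alongside the Caspase-Glo 3/7 readout in identical wells. Wild-type HepG2 cells are treated with test compounds for 16 hr at 37 C before CellTiter-Fluor addition and a 1-hr incubation.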

[18] = Caspase-3/7 induction in HepG2 cells by small molecules, qHTS assay (AID 1346978); note: nearly all actives have a fitted effect of over 15% in size
Method in brief: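 Wild-type HepG2 cells (2,000/well) were settled 5 h at 37 C, 5% CO2, then exposed to compounds in DMSO for 17 h. Caspase-3/7 activity was read by luminescence 30 min after adding Caspase-Glo 3/7 reagent at room temperature.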

[19] = target: Estrogen receptor (Homo sapiens) (UniProt P03372); assay: qHTS assay to identify small molecule agonists of the estrogen receptor alpha (ER-alpha) signaling pathway in the presence of an antagonist (AID 1259383; calls by dose curve; note: top concentration of the series differs between compounds; nearly all actives have a fitted effect of over 15% in size)
Sequence of Estrogen receptor (Homo sapiens) (P03372 whole entry, looked up): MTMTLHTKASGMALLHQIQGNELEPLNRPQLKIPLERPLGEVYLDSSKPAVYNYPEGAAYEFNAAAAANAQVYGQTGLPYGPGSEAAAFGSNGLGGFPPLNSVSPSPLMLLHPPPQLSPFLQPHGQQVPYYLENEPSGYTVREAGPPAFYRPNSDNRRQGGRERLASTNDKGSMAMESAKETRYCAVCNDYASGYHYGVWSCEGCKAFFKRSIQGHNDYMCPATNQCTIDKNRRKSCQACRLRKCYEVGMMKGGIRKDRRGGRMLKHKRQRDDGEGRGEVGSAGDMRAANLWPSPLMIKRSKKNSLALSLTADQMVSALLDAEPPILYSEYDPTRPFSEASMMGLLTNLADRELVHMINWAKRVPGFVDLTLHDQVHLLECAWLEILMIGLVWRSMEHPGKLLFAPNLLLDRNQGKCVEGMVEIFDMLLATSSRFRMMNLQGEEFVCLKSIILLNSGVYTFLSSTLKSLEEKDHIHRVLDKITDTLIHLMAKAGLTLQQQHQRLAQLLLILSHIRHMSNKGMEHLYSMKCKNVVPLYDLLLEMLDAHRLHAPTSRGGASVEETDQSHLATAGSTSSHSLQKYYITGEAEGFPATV
Method in brief: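 Agonist-mode confirmation in the presence of the ER antagonist ICI-182,780 at 10.0nM final. Breast-derived VM7Luc4E2 reporter cells were exposed to compounds for 22hr, and ERE-driven luciferase was quantified by luminescence.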

Measured: Potency

CC(=O)OC(C)=O
inactive: [1] | [2] | [3] | [4] | [5] | [6] | [7] | [8] | [9] | [10] | [11] | [12] | [13] | [14] | [15] | [16] | [17]

CCCCCCCCCOC(=O)CCCCC(=O)OCCCCCCC
inactive: [1] | [2] | [3] | [4] | [5] | [6] | [7] | [8] | [9] | [10] | [11] | [12] | [13] | [14] | [18] | [15] | [16] | [17]

CC1=C(C(=O)O)N2C(=O)[C@@H](NC(=O)[C@H](N)c3ccccc3)[C@H]2SC1
inactive: [1] | [19] | [4] | [5] | [6] | [7] | [8] | [9] | [10] | [11] | [12] | [13] | [14] | [15] | [16] | [17]

CCCCCCCCCCOC(C)=O
inactive: [1] | [19] | [2] | [3] | [4] | [5] | [8] | [9] | [10] | [11] | [12] | [13] | [14] | [18] | [15] | [16] | [17]

CC(C)Cn1cnc2c1c(=O)n(C)c(=O)n2C
inactive: [1] | [19] | [2] | [3] | [4] | [6] | [7] | [9] | [10] | [11] | [13] | [14] | [18] | [16] | [17]

CC(=O)CCC1=C(C)CCCC1(C)C
inactive: [1] | [19] | [2] | [3] | [4] | [5] | [7] | [8] | [9] | [10] | [12] | [13] | [14] | [18] | [15] | [16]

CC1=C(C(=O)O)N2C(=O)[C@@H](NC(=O)[C@H](N)C3=CCC=CC3)[C@H]2SC1
inactive: [1] | [19] | [2] | [3] | [4] | [5] | [7] | [8] | [9] | [10] | [11] | [14] | [18] | [15] | [16] | [17]

O=C(O)CCCCCC(=O)O
inactive: [1] | [19] | [4] | [5] | [6] | [7] | [8] | [9] | [10] | [12] | [13] | [14] | [18] | [15] | [16] | [17]

CC1(C)O[C@H]2CC(=O)OC[C@]23[C@H]2CC[C@@]4(C)[C@H](c5ccoc5)OC(=O)[C@H]5O[C@]54[C@]2(C)C(=O)C[C@@H]13
inactive: [1] | [19] | [2] | [3] | [4] | [5] | [7] | [8] | [9] | [10] | [12] | [13] | [14] | [18] | [15] | [16] | [17]

c1ccc2cnccc2c1
inactive: [1] | [19] | [4] | [5] | [7] | [8] | [9] | [10] | [11] | [14] | [18] | [15] | [16] | [17]

Cc1ncc([N+](=O)[O-])n1CC(C)O (stereo unspecified)
inactive: [1] | [19] | [4] | [7] | [8] | [9] | [10] | [11] | [13] | [14] | [18] | [16] | [17]

CC1(C)[C@H]2CC[C@](C)(C2)[C@H]1O
inactive: [1] | [19] | [2] | [3] | [4] | [5] | [7] | [8] | [9] | [10] | [14] | [18] | [15] | [16] | [17]

CN(C)CCCO[C@@H]1[C@H]2OC(C)(C)O[C@H]2O[C@@H]1C(O)CO (stereo partly specified)
inactive: [1] | [19] | [4] | [5] | [8] | [9] | [10] | [11] | [13] | [14] | [18] | [16] | [17]

COC(=O)c1cccc(Cl)c1
inactive: [1] | [19] | [2] | [4] | [5] | [6] | [7] | [8] | [9] | [10] | [12] | [13] | [14] | [18] | [15] | [16] | [17]

O=C1CCC(=O)N1Cl
inactive: [1] | [19] | [2] | [3] | [4] | [6] | [7] | [9] | [10] | [11] | [14] | [18] | [15] | [16] | [17]

CC(C)CO
inactive: [1] | [19] | [2] | [3] | [4] | [8] | [9] | [10] | [11] | [12] | [13] | [14] | [18] | [15] | [16] | [17]

Reference: PubChem BioAssay (Tox21)
